Reference: the supplement of paper PMC10849652
Targets with a hit are over-represented here; the source holds about 7,900 in all. About 0.6% of all pairs of compound and target were hits.

How the values were obtained:
Assay in all cases: log2 fold change, soluble protein after heating vs DMSO (PISA); higher = thermal stabilisation; K562 cells, 10 uM, 30 min; active = over 0.2 and 3.5 SD of the protein, either way, in both replicates (recomputed)
[1] = molecular target: YAE1 (UniProt Q9NRH1)
How it was run: (§1)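 K562 cells at 2×10^6 cells/mL were treated for 30 min with 10 μM compound, and aliquots were heated for 3 min over 48°C-58°C before pooling. Extraction used PBS with 0.5% NP-40 at 4°C, and soluble protein was the supernatant after 21,000xg for 90 min, measured by TMTpro 16plex LC-MS/MS with channel sums equalised. Thermal stability values, relative to control samples and from duplicates, are log2 fold changes.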

[2] = molecular target: YBX1 (UniProt P67809)
YBX1, sequence (P67809 whole entry, looked up): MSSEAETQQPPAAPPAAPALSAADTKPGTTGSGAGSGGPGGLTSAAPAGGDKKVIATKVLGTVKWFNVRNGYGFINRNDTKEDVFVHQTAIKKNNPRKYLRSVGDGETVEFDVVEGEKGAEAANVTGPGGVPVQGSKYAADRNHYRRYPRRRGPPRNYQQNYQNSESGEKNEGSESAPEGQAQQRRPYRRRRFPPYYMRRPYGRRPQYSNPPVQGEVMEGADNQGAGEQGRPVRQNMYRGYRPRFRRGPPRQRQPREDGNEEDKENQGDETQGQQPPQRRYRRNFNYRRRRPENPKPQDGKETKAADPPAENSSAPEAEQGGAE
How it was run: as §1

[3] = molecular target: YES1 (UniProt P07947)
YES1, sequence (P07947 whole entry, looked up): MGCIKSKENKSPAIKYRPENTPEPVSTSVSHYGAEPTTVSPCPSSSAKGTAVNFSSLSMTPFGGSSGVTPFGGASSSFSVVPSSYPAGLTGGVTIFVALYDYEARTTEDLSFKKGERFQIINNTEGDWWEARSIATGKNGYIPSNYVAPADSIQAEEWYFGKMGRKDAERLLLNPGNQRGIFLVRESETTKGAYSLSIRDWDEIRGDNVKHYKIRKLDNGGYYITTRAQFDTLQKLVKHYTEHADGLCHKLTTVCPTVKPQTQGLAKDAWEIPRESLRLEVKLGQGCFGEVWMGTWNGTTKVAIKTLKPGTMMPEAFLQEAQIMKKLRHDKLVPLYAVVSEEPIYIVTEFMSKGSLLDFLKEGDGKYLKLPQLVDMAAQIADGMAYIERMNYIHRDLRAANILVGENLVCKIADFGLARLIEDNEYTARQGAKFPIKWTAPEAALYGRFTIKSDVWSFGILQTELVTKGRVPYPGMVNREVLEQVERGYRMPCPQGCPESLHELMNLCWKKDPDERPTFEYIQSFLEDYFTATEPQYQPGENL
How it was run: as §1

[4] = molecular target: YIPF4 (UniProt Q9BSR8)
YIPF4, sequence (Q9BSR8 whole entry, looked up): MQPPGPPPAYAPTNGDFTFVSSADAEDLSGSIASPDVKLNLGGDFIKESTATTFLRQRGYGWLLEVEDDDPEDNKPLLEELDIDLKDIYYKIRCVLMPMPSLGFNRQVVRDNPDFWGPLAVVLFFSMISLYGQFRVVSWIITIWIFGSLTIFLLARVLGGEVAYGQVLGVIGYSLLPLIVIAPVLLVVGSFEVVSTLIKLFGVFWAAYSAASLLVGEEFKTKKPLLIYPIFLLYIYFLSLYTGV
How it was run: as §1

[5] = molecular target: YIPF5 isoform 3 (UniProt Q969M3)
YIPF5 isoform 3, sequence (Q969M3 whole entry, looked up, canonical isoform): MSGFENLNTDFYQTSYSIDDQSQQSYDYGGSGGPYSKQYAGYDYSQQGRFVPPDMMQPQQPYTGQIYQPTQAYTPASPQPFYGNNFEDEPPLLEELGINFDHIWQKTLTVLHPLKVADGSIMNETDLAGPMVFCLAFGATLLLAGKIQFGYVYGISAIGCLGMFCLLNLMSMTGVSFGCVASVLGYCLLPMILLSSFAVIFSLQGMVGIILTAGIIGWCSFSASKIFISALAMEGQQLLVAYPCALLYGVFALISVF
How it was run: as §1

[6] = molecular target: YIPF6 (UniProt Q96EC8)
YIPF6, sequence (Q96EC8 whole entry, looked up): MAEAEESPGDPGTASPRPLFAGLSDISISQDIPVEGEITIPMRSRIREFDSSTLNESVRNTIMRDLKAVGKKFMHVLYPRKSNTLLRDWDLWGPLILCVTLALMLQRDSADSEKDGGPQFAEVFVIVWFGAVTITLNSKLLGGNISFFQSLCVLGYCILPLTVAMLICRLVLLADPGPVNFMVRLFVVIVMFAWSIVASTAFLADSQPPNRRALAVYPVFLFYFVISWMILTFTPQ
How it was run: as §1

[7] = molecular target: YLPM1 (UniProt P49750)
YLPM1, sequence (P49750 whole entry, looked up): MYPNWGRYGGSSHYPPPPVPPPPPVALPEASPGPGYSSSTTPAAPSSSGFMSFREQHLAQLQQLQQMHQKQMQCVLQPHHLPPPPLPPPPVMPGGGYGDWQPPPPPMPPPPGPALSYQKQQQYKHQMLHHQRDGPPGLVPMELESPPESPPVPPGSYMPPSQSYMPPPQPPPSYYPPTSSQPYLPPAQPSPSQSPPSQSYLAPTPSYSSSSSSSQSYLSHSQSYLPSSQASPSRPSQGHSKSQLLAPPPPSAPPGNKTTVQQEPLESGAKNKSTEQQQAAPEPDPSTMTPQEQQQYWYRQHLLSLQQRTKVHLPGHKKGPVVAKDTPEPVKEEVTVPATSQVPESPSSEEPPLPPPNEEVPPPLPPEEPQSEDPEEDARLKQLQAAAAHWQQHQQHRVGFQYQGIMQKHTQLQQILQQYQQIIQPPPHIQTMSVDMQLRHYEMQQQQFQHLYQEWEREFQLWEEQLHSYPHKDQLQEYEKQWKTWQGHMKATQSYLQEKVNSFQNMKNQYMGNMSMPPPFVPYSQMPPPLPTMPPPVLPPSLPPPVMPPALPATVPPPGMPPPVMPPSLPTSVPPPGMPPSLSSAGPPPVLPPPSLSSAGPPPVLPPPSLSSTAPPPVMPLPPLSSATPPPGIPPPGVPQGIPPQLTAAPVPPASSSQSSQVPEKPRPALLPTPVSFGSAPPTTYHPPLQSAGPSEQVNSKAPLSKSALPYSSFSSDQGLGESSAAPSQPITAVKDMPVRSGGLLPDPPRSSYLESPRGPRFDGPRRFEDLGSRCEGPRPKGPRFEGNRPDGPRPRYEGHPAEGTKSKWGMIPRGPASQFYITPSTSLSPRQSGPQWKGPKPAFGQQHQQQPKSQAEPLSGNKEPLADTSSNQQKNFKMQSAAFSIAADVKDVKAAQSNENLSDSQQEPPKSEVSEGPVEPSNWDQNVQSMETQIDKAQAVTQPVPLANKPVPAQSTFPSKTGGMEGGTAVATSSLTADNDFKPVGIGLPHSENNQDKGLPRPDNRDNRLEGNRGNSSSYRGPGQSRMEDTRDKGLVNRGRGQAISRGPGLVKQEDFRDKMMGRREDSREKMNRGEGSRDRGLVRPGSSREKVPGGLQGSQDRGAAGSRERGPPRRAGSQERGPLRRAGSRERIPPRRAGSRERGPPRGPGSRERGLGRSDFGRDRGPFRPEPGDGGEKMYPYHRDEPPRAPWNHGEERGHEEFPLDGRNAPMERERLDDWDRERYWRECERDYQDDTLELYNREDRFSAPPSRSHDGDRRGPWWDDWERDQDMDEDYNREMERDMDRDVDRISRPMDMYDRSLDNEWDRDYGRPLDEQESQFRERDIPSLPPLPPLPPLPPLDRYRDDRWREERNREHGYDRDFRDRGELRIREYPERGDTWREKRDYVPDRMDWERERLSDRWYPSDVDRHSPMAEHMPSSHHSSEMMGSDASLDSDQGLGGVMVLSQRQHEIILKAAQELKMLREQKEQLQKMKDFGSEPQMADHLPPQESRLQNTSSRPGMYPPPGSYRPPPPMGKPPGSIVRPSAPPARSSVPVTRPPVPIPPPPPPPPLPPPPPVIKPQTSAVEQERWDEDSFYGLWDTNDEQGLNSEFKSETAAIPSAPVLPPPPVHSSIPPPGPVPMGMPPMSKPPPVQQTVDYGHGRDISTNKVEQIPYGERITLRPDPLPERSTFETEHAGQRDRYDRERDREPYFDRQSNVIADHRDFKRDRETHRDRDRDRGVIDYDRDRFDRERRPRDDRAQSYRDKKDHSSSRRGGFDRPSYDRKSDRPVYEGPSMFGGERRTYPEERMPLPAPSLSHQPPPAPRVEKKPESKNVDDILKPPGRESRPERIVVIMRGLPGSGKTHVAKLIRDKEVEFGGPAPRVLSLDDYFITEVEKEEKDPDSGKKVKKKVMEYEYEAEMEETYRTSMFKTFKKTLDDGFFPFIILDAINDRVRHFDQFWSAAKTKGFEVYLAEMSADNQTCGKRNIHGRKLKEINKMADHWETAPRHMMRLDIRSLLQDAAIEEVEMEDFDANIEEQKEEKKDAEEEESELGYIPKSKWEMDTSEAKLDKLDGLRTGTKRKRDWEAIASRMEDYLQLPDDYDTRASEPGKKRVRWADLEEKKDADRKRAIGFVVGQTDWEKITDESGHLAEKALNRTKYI
How it was run: as §1

[8] = molecular target: YOD1 (UniProt Q5VVQ6)
YOD1, sequence (Q5VVQ6 whole entry, looked up): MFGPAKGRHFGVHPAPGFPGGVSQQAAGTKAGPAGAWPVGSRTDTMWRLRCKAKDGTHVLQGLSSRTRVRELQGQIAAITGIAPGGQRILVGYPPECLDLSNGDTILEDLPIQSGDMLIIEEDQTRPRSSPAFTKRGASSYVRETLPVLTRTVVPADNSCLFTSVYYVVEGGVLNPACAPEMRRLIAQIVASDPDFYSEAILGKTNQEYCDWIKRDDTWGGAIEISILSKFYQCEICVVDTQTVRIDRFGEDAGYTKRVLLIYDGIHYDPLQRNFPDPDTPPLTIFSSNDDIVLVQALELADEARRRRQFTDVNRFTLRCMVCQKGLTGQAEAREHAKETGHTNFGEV
How it was run: as §1

[9] = molecular target: YPEL5 (UniProt P62699)
YPEL5, sequence (P62699 whole entry, looked up): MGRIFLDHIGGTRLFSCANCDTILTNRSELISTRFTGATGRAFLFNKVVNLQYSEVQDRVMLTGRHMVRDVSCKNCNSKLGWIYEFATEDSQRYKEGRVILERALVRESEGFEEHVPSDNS
How it was run: as §1

Measured: log2 fold change

YAE1, sequence (Q9NRH1 whole entry, looked up): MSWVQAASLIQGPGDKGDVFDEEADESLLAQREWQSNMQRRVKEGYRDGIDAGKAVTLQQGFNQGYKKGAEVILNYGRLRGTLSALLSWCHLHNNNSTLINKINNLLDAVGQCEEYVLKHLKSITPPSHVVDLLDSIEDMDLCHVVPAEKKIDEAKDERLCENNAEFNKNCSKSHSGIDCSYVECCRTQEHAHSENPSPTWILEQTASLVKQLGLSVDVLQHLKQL

CC(C)C[C@@H](C=O)NC(=O)[C@H](CC(C)C)NC(=O)[C@H](CC(C)C)NC(=O)OCc1ccccc1
inactive: [1] 0.007 | [2] 0.083 | [3] 0.068 | [4] -0.016 | [5] -0.012 | [6] 0.02 | [7] 0.028 | [8] 0.045 | [9] 0.05

CCN(CC)Cc1ccc2cc(COC(=O)Nc3ccc(C(=O)NO)cc3)ccc2c1 [givinostat]
inactive: [1] -0.017 | [2] -0.056 | [3] 0.016 | [4] -0.048 | [5] -0.053 | [6] -0.028 | [7] 0.061 | [8] 0.024 | [9] -0.009

C[C@@H]1COCCN1c1cc(C2(S(C)(=O)=O)CC2)nc(-c2cccc3[nH]ccc23)n1
inactive: [1] -0.039 | [2] -0.368 | [3] -0.035 | [4] 0.095 | [5] 0.019 | [6] 0.076 | [7] 0.015 | [8] 0.055 | [9] -0.079

Cc1ncc(-c2ccnc(Nc3ccc(S(C)(=O)=O)cc3)n2)n1C(C)C
inactive: [1] 0.042 | [2] 0.013 | [3] -0.051 | [4] -0.005 | [5] -0.03 | [6] -0.023 | [7] -0.011 | [8] -0.018 | [9] 0.036

O=C(CCCCCCNC(=O)c1cnc(N(c2ccccc2)c2ccccc2Cl)nc1)NO [citarinostat]
inactive: [1] 0.04 | [2] -0.13 | [3] 0.008 | [4] 0.042 | [5] 0.023 | [6] 0.011 | [7] 0.099 | [8] 0.067 | [9] -0.077

Cc1ccc(NC(=O)c2ccc(CN3CC[C@H](N(C)C)C3)c(C(F)(F)F)c2)cc1Nc1nccc(-c2cncnc2)n1 [bafetinib]
inactive: [1] 0.013 | [2] 0.146 | [3] 0.049 | [4] -0.045 | [5] -0.028 | [6] -0.169 | [7] 0.083 | [8] -0.07 | [9] 0.064

Cc1cn(-c2cc(NC(=O)c3ccc(C)c(Nc4nccc(-c5cccnc5)n4)c3)cc(C(F)(F)F)c2)cn1 [nilotinib]
inactive: [1] -0.023 | [2] 0.033 | [3] -0.033 | [4] 0.046 | [5] 0.021 | [6] 0.063 | [7] -0.044 | [8] -0.061 | [9] -0.237

CN1CC[C@H](c2c(O)cc(O)c3c(=O)cc(-c4ccccc4Cl)oc23)[C@H](O)C1 [alvocidib]
active: [1] 0.249
inactive: [2] 0.295 | [3] -0.029 | [4] 0.027 | [5] 0.003 | [6] 0.022 | [7] 0 | [8] -0.088 | [9] -0.234

CN(CCOc1ccc(C[C@@H]2SC(=O)NC2=O)cc1)c1ccccn1 (racemic) [rosiglitazone]
inactive: [1] 0.062 | [2] -0.074 | [3] 0.013 | [4] 0.005 | [5] 0.003 | [6] 0.027 | [7] 0.047 | [8] 0.029 | [9] -0.048

COc1cccc2cc(-c3nc([C@H]4CC[C@H](C(=O)O)CC4)n4ncnc(N)c34)[nH]c12
inactive: [1] 0.016 | [2] -0.091 | [3] -0.256 | [4] 0.06 | [5] 0.017 | [6] 0.02 | [7] 0.053 | [8] 0.011 | [9] -0.142

Oc1cc(-c2nc(-c3ccccc3)[nH]c2-c2ccncc2)ccc1Cl
inactive: [1] -0.015 | [2] -0.053 | [3] -0.112 | [4] -0.054 | [5] -0.05 | [6] -0.041 | [7] -0.024 | [8] -0.02 | [9] 0.213

Cn1cc(-c2ccc3c(c2)CCN3C(=O)Cc2cccc(C(F)(F)F)c2)c2c(N)ncnc21
inactive: [1] -0.095 | [2] -0.199 | [3] -0.284 | [4] 0.03 | [5] -0.014 | [6] -0.035 | [7] 0.077 | [8] 0.023 | [9] -0.077

Cc1ccc(NC(=O)c2cccc(C(C)(C)C#N)c2)cc1Nc1ccc2ncn(C)c(=O)c2c1
inactive: [1] 0.056 | [2] 0.041 | [4] 0.013 | [5] 0.042 | [6] -0.131 | [7] -0.095 | [8] 0.067 | [9] -0.131

CC1=C(C(=O)Nc2cc3cn[nH]c3cc2F)C(c2ccc(C(F)(F)F)cc2)CC(=O)N1 (stereo not drawn)
inactive: [1] -0.001 | [2] 0.044 | [3] -0.012 | [4] -0.019 | [5] -0.007 | [6] 0.055 | [7] -0.01 | [8] 0.023 | [9] 0.058

Nc1ccccc1NC(=O)c1ccc(CNC(=O)OCc2cccnc2)cc1 [entinostat]
inactive: [1] 0.011 | [2] -0.073 | [4] -0.04 | [5] -0.05 | [6] 0.228 | [7] -0.064 | [8] -0.143 | [9] -0.187

Cc1cc(Nc2cc(CN3CCOCC3)c3nc(C)c(Cc4ccc(Cl)cc4F)n3n2)n[nH]1 [gandotinib]
inactive: [1] 0.007 | [2] 0.334 | [3] -0.447 | [4] -0.086 | [5] -0.1 | [6] -0.019 | [7] -0.117 | [8] -0.149 | [9] -0.095

CCN(CCCOc1ccc2c(Nc3cc(CC(=O)Nc4cccc(F)c4)[nH]n3)ncnc2c1)CCOP(=O)(O)O [barasertib]
inactive: [1] 0.097 | [2] -0.127 | [3] -0.006 | [4] 0.026 | [5] -0.08 | [6] -0.041 | [7] 0.03 | [8] 0.051 | [9] 0.121

CON(C)C(=O)N1N=C(c2cc(F)ccc2F)S[C@@]1(CCCN)c1ccccc1 [filanesib]
inactive: [1] 0.133 | [2] 0.202 | [4] 0.077 | [5] 0.017 | [6] -0.08 | [7] 0.083 | [8] -0.067 | [9] 0.413

COc1cc(Nc2ncc3c(n2)-c2ccc(Cl)cc2C(c2c(F)cccc2OC)=NC3)ccc1C(=O)O [alisertib]
inactive: [1] -0.065 | [2] -0.066 | [3] -0.211 | [4] -0.134 | [5] -0.009 | [6] 0.419 | [7] 0.017 | [8] 0.19 | [9] 0.086

COc1cc2ncnc(Nc3ccc(F)c(Cl)c3)c2cc1OCCCN1CCOCC1 [gefitinib]
inactive: [1] -0.016 | [2] -0.096 | [3] -0.045 | [4] 0.038 | [5] 0.024 | [6] 0.005 | [7] 0.002 | [8] 0.006 | [9] -0.239

Cc1ccc(C(=O)N(CCCN)[C@@H](c2nc3cc(Cl)ccc3c(=O)n2Cc2ccccc2)C(C)C)cc1 [ispinesib]
inactive: [1] 0.063 | [2] -0.093 | [3] -0.097 | [4] -0.024 | [5] 0.08 | [6] 0.02 | [7] 0.034 | [8] -0.042 | [9] -0.039

Cc1ccc(NC(=O)c2cccc(N(C)C)c2)cc1NC(=O)c1ccc(O)cc1
inactive: [1] 0.009 | [2] 0.011 | [3] 0.037 | [4] 0.025 | [5] -0.138 | [6] 0.024 | [7] -0.023 | [8] -0.028 | [9] 0.081

Cn1c2cc(S(C)=O)sc2c2cnn(Cc3cccc(N)c3)c(=O)c21 (stereo not drawn)
inactive: [1] 0.046 | [2] 0.183 | [3] 0.053 | [4] -0.06 | [5] 0.043 | [6] -0.097 | [7] -0.057 | [8] -0.04 | [9] 0.132

COc1cc2nc(-c3cc(F)ccc3O)nc(N[C@@H]3CNC[C@H]3C(C)(C)O)c2cc1OC
inactive: [1] 0.125 | [2] -0.054 | [3] -0.052 | [4] -0.094 | [5] 0.13 | [6] 0.043 | [7] 0.1 | [8] 0.018 | [9] 0.096
